Laboratory results as given in PubChem BioAssay (NCI).
About 83,000 compounds went through this panel and 20% of them were active in at least one assay; those are over-represented in the sample as a whole.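 In brief: 96-well plates, 48 h treatment, single concentration, percent growth endpoint.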 The source made the active and inactive calls. Rule for the calls: active = growth percent below 10; inactive = the rest.

What was measured:
Assay in all cases: NCI-60 one-dose screen, 48 h (100 = growth as untreated, 0 = no growth, -100 = all killed)
Details in all cases: 10 µM unless noted
SK-MEL-2 melanoma = system: SK-MEL-2 melanoma
EKVX NSCLC = system: EKVX NSCLC
SN12C renal = system: SN12C renal
UO-31 renal = system: UO-31 renal
TK-10 renal = system: TK-10 renal
ACHN renal = system: ACHN renal
CAKI-1 renal = system: CAKI-1 renal
A498 renal = system: A498 renal
CCRF-CEM leukemia = system: CCRF-CEM leukemia
MOLT-4 leukemia = system: MOLT-4 leukemia
SR leukemia = system: SR leukemia
RPMI-8226 leukemia = system: RPMI-8226 leukemia
OVCAR-8 ovarian = system: OVCAR-8 ovarian
OVCAR-5 ovarian = system: OVCAR-5 ovarian
SK-OV-3 ovarian = system: SK-OV-3 ovarian
IGROV1 ovarian = system: IGROV1 ovarian
OVCAR-3 ovarian = system: OVCAR-3 ovarian
HS 578T breast = system: HS 578T breast
NCI/ADR-RES ovarian = system: NCI/ADR-RES ovarian
OVCAR-4 ovarian = system: OVCAR-4 ovarian

Measured: growth

CC(=O)O[C@H]1CC[C@@]2(C)C(=CC[C@@H]3[C@@H]2CC[C@]2(C)C(=O)N(O)C(=O)C[C@@H]32)C1
inactive: SK-MEL-2 melanoma 80.4% | EKVX NSCLC 102% | SN12C renal 97.2% | UO-31 renal 97.4% | TK-10 renal 101% | ACHN renal 89.3% | CAKI-1 renal 64.1% | A498 renal 92.7% | CCRF-CEM leukemia 86% | MOLT-4 leukemia 79.5% | SR leukemia 74.8% | RPMI-8226 leukemia 52.8% | OVCAR-8 ovarian 101% | OVCAR-5 ovarian 98.9% | SK-OV-3 ovarian 93.2% | IGROV1 ovarian 83.3% | OVCAR-3 ovarian 102% | HS 578T breast 106% | NCI/ADR-RES ovarian 100%

COc1c(N)c2c(c([N+](=O)[O-])c1OC)C(=O)OC2
inactive: SK-MEL-2 melanoma 102% | EKVX NSCLC 111% | SN12C renal 93.5% | UO-31 renal 83.4% | TK-10 renal 103% | ACHN renal 117% | CAKI-1 renal 115% | A498 renal 104% | CCRF-CEM leukemia 96.2% | MOLT-4 leukemia 81.2% | SR leukemia 91.2% | RPMI-8226 leukemia 99.9% | OVCAR-8 ovarian 98.1% | OVCAR-5 ovarian 115% | SK-OV-3 ovarian 105% | IGROV1 ovarian 105% | OVCAR-3 ovarian 105% | HS 578T breast 109% | NCI/ADR-RES ovarian 114%

Oc1ccccc1/C=N\NC(=S)Nc1ccc(F)cc1
inactive: SK-MEL-2 melanoma 18.5% | EKVX NSCLC 29.8% | SN12C renal 36.6% | TK-10 renal 49.1% | ACHN renal 13.8% | A498 renal 91.9% | CCRF-CEM leukemia 14% | SR leukemia 11.5% | RPMI-8226 leukemia 41.1% | OVCAR-8 ovarian 21.9% | OVCAR-5 ovarian 55% | SK-OV-3 ovarian 33.8% | IGROV1 ovarian 20% | OVCAR-3 ovarian 34.4% | HS 578T breast 32.5%
active: UO-31 renal 7.46% | CAKI-1 renal -4.58% | MOLT-4 leukemia 7.67% | NCI/ADR-RES ovarian -2.4%

Oc1cccc2ccc(N/N=C/c3cc(CN4CCCCC4)c(O)c4ncccc34)nc12
active: SK-MEL-2 melanoma -4.78% | UO-31 renal -19% | ACHN renal -28.9% | CAKI-1 renal 6.88% | MOLT-4 leukemia 7.17% | SR leukemia -12.7% | RPMI-8226 leukemia 0.883% | OVCAR-8 ovarian 8.27% | OVCAR-4 ovarian 8.09% | SK-OV-3 ovarian -30.5% | OVCAR-3 ovarian 7.62% | NCI/ADR-RES ovarian 8.58%
inactive: EKVX NSCLC 20% | SN12C renal 17.6% | TK-10 renal 32.5% | A498 renal 38.9% | CCRF-CEM leukemia 10.7% | IGROV1 ovarian 14.3% | HS 578T breast 17.1%

Brc1cnc2[nH]cc(-c3nnc(-c4ccccc4)o3)c2c1
inactive: SK-MEL-2 melanoma 73.3% | EKVX NSCLC 31.4% | SN12C renal 79.9% | UO-31 renal 45.2% | TK-10 renal 58.9% | ACHN renal 28.9% | CAKI-1 renal 34.2% | A498 renal 47% | CCRF-CEM leukemia 102% | MOLT-4 leukemia 74.3% | SR leukemia 68.5% | RPMI-8226 leukemia 85% | OVCAR-8 ovarian 84.7% | OVCAR-5 ovarian 96.5% | OVCAR-4 ovarian 71.3% | OVCAR-3 ovarian 70.2% | HS 578T breast 79.2% | NCI/ADR-RES ovarian 80%

Cn1c2c(c3ccc(Cl)cc31)-n1cccc1C2=O
inactive: SK-MEL-2 melanoma 84.6% | EKVX NSCLC 86.4% | SN12C renal 74.5% | UO-31 renal 57.5% | TK-10 renal 88.2% | ACHN renal 78.2% | CAKI-1 renal 83.2% | A498 renal 89.6% | CCRF-CEM leukemia 85.7% | MOLT-4 leukemia 64.2% | SR leukemia 67.1% | RPMI-8226 leukemia 88.3% | OVCAR-8 ovarian 83.5% | OVCAR-5 ovarian 103% | SK-OV-3 ovarian 102% | IGROV1 ovarian 69.9% | OVCAR-3 ovarian 104% | HS 578T breast 104% | NCI/ADR-RES ovarian 99.7%

CC/C(=N/NC(N)=O)c1ccccc1
inactive: SK-MEL-2 melanoma 115% | EKVX NSCLC 91.5% | SN12C renal 106% | UO-31 renal 86.4% | TK-10 renal 105% | ACHN renal 108% | CAKI-1 renal 94.7% | A498 renal 105% | CCRF-CEM leukemia 94.2% | MOLT-4 leukemia 98% | SR leukemia 110% | RPMI-8226 leukemia 97.8% | OVCAR-8 ovarian 103% | OVCAR-4 ovarian 120% | SK-OV-3 ovarian 116% | IGROV1 ovarian 108% | OVCAR-3 ovarian 109% | HS 578T breast 104% | NCI/ADR-RES ovarian 104%

Fc1cccc(-c2[nH]nc3nc(Nc4cccnc4)sc23)c1
inactive: SK-MEL-2 melanoma 46.6% | EKVX NSCLC 57% | SN12C renal 58.5% | UO-31 renal 46.2% | TK-10 renal 77.3% | ACHN renal 61.5% | CAKI-1 renal 21.4% | A498 renal 84.2% | CCRF-CEM leukemia 28.8% | MOLT-4 leukemia 48.5% | SR leukemia 15% | RPMI-8226 leukemia 27.2% | OVCAR-8 ovarian 54% | OVCAR-5 ovarian 86.9% | SK-OV-3 ovarian 41% | IGROV1 ovarian 51.4% | HS 578T breast 69.4% | NCI/ADR-RES ovarian 21.6%
active: OVCAR-3 ovarian -18.3%

C(=C\c1c[nH]c2ccccc12)/c1ccc2ccccc2n1
inactive: SK-MEL-2 melanoma 86.5% | EKVX NSCLC 70.8% | SN12C renal 51.4% | UO-31 renal 23.6% | TK-10 renal 114% | ACHN renal 89.9% | CAKI-1 renal 60.7% | A498 renal 120% | CCRF-CEM leukemia 14.9% | MOLT-4 leukemia 12.4% | SR leukemia 67.5% | RPMI-8226 leukemia 44.7% | OVCAR-8 ovarian 78.7% | OVCAR-5 ovarian 121% | SK-OV-3 ovarian 89.5% | IGROV1 ovarian 47.8% | OVCAR-3 ovarian 69.3% | HS 578T breast 107% | NCI/ADR-RES ovarian 72.1%

COc1ccc(-c2n[nH]nc2-c2cc3ccccc3s2)cc1O
inactive: SK-MEL-2 melanoma 32.3% | EKVX NSCLC 41.9% | SN12C renal 32.4% | UO-31 renal 40.5% | TK-10 renal 57% | ACHN renal 44.4% | CAKI-1 renal 38.9% | CCRF-CEM leukemia 16% | MOLT-4 leukemia 15.1% | SR leukemia 18.6% | RPMI-8226 leukemia 21.1% | OVCAR-8 ovarian 27.7% | OVCAR-4 ovarian 52.4% | SK-OV-3 ovarian 15.5% | IGROV1 ovarian 49% | OVCAR-3 ovarian 16.1% | HS 578T breast 18.3% | NCI/ADR-RES ovarian 13.5%
active: A498 renal 1.86%

CC(=O)c1c(C)[nH]c(-c2nc3ccc(N4CCN(C)CC4)cc3[nH]2)c1-c1ccc(OCC2CCOCC2)cc1
inactive: SK-MEL-2 melanoma 53.3% | EKVX NSCLC 35.6% | SN12C renal 39.9% | ACHN renal 19.2% | CAKI-1 renal 12.4% | A498 renal 30.8% | CCRF-CEM leukemia 30.9% | MOLT-4 leukemia 47.5% | SR leukemia 28.1% | OVCAR-8 ovarian 38% | OVCAR-4 ovarian 35.7% | SK-OV-3 ovarian 13.5% | IGROV1 ovarian 16.2% | OVCAR-3 ovarian 30.7% | HS 578T breast 19.5% | NCI/ADR-RES ovarian 31.7%
active: UO-31 renal 6.97% | TK-10 renal -5.8% | RPMI-8226 leukemia -2.05%

Cn1cc(-c2csc(-c3cn(C(=O)OC(C)(C)C)c4ccc(Br)cc34)n2)c2cccnc21
inactive: SK-MEL-2 melanoma 91.5% | EKVX NSCLC 79.2% | SN12C renal 87.4% | UO-31 renal 82.4% | TK-10 renal 92.5% | ACHN renal 48.8% | CAKI-1 renal 79.3% | A498 renal 96.3% | CCRF-CEM leukemia 71% | MOLT-4 leukemia 97.4% | SR leukemia 58% | RPMI-8226 leukemia 84.5% | OVCAR-8 ovarian 70.7% | OVCAR-5 ovarian 95.5% | SK-OV-3 ovarian 98.7% | OVCAR-3 ovarian 98.3% | HS 578T breast 94.7% | NCI/ADR-RES ovarian 82.5%

O=C(O)c1cccc2c1C(=O)N(c1ccc3c(c1)Cc1ccccc1-3)C2=O
inactive: SK-MEL-2 melanoma 99% | EKVX NSCLC 111% | SN12C renal 111% | UO-31 renal 85.6% | TK-10 renal 100% | ACHN renal 113% | CAKI-1 renal 109% | A498 renal 104% | CCRF-CEM leukemia 104% | MOLT-4 leukemia 101% | SR leukemia 102% | RPMI-8226 leukemia 110% | OVCAR-8 ovarian 107% | OVCAR-5 ovarian 116% | SK-OV-3 ovarian 114% | IGROV1 ovarian 125% | OVCAR-3 ovarian 122% | HS 578T breast 112% | NCI/ADR-RES ovarian 116%

Cn1cc(-c2nc(-c3cn(C)c4ncccc34)cs2)c2cc(F)ccc21
active: OVCAR-3 ovarian 1.46%
inactive: SK-MEL-2 melanoma 31.1% | EKVX NSCLC 55.3% | SN12C renal 46% | UO-31 renal 51.1% | TK-10 renal 46.3% | ACHN renal 47.4% | CAKI-1 renal 20.8% | A498 renal 44.8% | CCRF-CEM leukemia 40% | MOLT-4 leukemia 35.6% | SR leukemia 22.4% | RPMI-8226 leukemia 38% | OVCAR-8 ovarian 54.6% | OVCAR-5 ovarian 56.3% | SK-OV-3 ovarian 57.4% | IGROV1 ovarian 44.2% | HS 578T breast 76.4% | NCI/ADR-RES ovarian 10.8%

O=C(O)c1cccc2c1-c1ccc(Cl)cc1C2
inactive: SK-MEL-2 melanoma 102% | EKVX NSCLC 110% | SN12C renal 105% | UO-31 renal 89.7% | TK-10 renal 103% | ACHN renal 107% | CAKI-1 renal 86.5% | A498 renal 96.8% | CCRF-CEM leukemia 99.5% | MOLT-4 leukemia 89.9% | SR leukemia 88.2% | RPMI-8226 leukemia 102% | OVCAR-8 ovarian 107% | OVCAR-5 ovarian 115% | SK-OV-3 ovarian 117% | IGROV1 ovarian 114% | OVCAR-3 ovarian 118% | HS 578T breast 103% | NCI/ADR-RES ovarian 110%

S=c1[nH]nc2ccccn12
inactive: SK-MEL-2 melanoma 95.3% | EKVX NSCLC 102% | SN12C renal 106% | UO-31 renal 87.7% | TK-10 renal 85.7% | ACHN renal 102% | CAKI-1 renal 102% | A498 renal 100% | CCRF-CEM leukemia 101% | MOLT-4 leukemia 80.7% | SR leukemia 95.7% | RPMI-8226 leukemia 108% | OVCAR-8 ovarian 125% | OVCAR-5 ovarian 108% | SK-OV-3 ovarian 114% | IGROV1 ovarian 115% | OVCAR-3 ovarian 124% | HS 578T breast 98.5% | NCI/ADR-RES ovarian 100%
